# Several values for one entry are separate records, joined by “and”; a condition that tells them apart may be missing. Equal entries are not always repeated. Activity calls are given as the source filed them.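 Rule for the calls, unless noted: active = compounds whose cell count with miR-34 switched on is under 0.7 times the count with it off; inactive = the rest.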
# How the values were obtained:
# [1] = system: Aerobactin synthetase IucA (Klebsiella pneumoniae); assay: IucA aerobactin synthetase inhibitors, biochemical, Tocris library, absorbance (AID 1345561; call rule not given here;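 note: 100% = enzyme without compound and 0% = no enzyme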); conditions: purified IucA enzyme assay, absorbance (OD) read-out; stronger effect = lower value;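 tested at 8 µM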
# [2] = sensitizers of A549 cells to miR-34 induction, primary screen, imaging, A549 dox-inducible miR-34, nuclei and caspase counts (AID 1347080); conditions: A549 miR-34 inducible, Hoechst nuclei count, 48 h
# [3] = viability rescue of complex I mutant cybrids, primary screen, cell-based, galactose medium, ATP luminescence (AID 1645843;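 active = z-score of at least 1.8 in each of two replicates, scored against plate mean and spread of sample wells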;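 note: positive z means more ATP and so rescue of galactose-driven cybrid death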); conditions: complex I mutant cybrid cells, 72 h, stronger effect = higher value
# [4] = stronger effect = lower value, cell number ratio, induced over uninduced
# [5] = measured here: relative caspase fold change +Dox/-Dox
# [6] = measured here: total cells with miR-34 induction, stronger effect = lower value
# [7] = measured here: total cells without miR-34 induction
Structure (SMILES),remaining activity [1],"fold change [2, 4]","fold change [2, 5]","cell count [2, 6]","cell count [2, 7]",z-score [3]
c1ccc2oc(C3=NCCN3)cc2c1,116% (inactive),0.904 (inactive),1.14,8470,9370,0.405 (inactive)
C[C@@H]1CC2C3CCC4=CC(=O)C=CC4(C)C3(F)[C@@H](O)CC2(C)C1(O)C(=O)CO (some centres undefined),110% (inactive),0.804 (inactive),0.753,7230,8990,0.725 (inactive)
CN(CCc1ccc(Cl)c(Cl)c1)CCN1CCCC1,108% (inactive),1.01 (inactive),0.63,8830,8750,-1.06 (inactive)
CO[C@@H]1[C@H](O)[C@@H](CO)O[C@H]1n1cnc2c(NC3CCCCC3)ncnc21,99.6% (inactive),0.954 (inactive),1.32,8920,9350,0.065 (inactive)
Cn1cc(/C=C2/C(=O)Nc3cccnc32)c2ccccc21,89.8% (inactive),0.833 (inactive),1.45,2650,3180,-0.435 (inactive)
c1cc2c3c(c1)c1c(n3CCNC2)CCCC1,120% (inactive),0.921 (inactive),1.32,7680,8340,-0.505 (inactive)
NC(C(=O)O)c1nn[nH]n1 (centres undefined),102% (inactive),1.01 (inactive),0.805,9500,9360,-0.46 (inactive)
c1ccc(COCCCc2cnc[nH]2)cc1,112% (inactive),0.883 (inactive),2.69,8520,9640,-0.18 (inactive)
O=C(O)c1ccc(/C=C2/SC(=S)N(c3cccc(C(F)(F)F)c3)C2=O)cc1,83.1% (inactive),0.837 (inactive),1.71,8080,9650,-0.215 (inactive)
COc1cc(N)c(Cl)cc1C(=O)CCC1CCN(CCNS(C)(=O)=O)CC1,97.5% (inactive),0.928 (inactive),0.69,9240,9960,1.25 (inactive)
CN(Cc1ccccc1)C(=O)[C@H](Cc1ccc2ccccc2c1)NC(=O)[C@@H]1C[C@@H](O)CN1C(=O)c1cn(C)c2ccccc12,102% (inactive),0.957 (inactive),1.21,6080,6350,3.41 (active)
Cc1nn(C)c2nc(NNC(=O)Nc3cc(Cl)nc(Cl)c3)cc(C(C)C)c12,121% (inactive),0.867 (inactive) and 1.06 (inactive),1.04 and 1.03,5060 and 4050,5840 and 3820,-0.55 (inactive)
CCN(CC)CCCCC1CCN(CC(=O)N2c3ccccc3C(=O)Nc3cccnc32)CC1,105% (inactive),0.936 (inactive),1.52,8520,9110,-0.225 (inactive)
N#C/C(=C\c1ccc(O)c(O)c1)C(=O)OCCc1cccs1,110% (inactive),0.871 (inactive),1.36,8430,9690,-0.59 (inactive)
CC(C)N1CCN(c2ccc(C(=O)c3c(-c4ccc(O)cc4)sc4cc(O)ccc34)cc2)CC1,105% (inactive),0.989 (inactive),1.64,6900,6980,-0.43 (inactive)
CN(CC[C@@H](Oc1ccc(-c2ccccc2)cc1)c1ccc(F)cc1)CC(=O)O,116% (inactive),0.898 (inactive),1.24,7970,8870,0.455 (inactive)
COc1ccc(-c2nc(-c3ccc(-c4cccc(Cl)c4)o3)[nH]c2-c2ccc(OC)cc2)cc1,125% (inactive),0.932 (inactive) and 1.97 (inactive),1.76 and 0.641,4720 and 2100,5060 and 1060,-0.15 (inactive)
CC[N+](C)(CC)CC(=O)Nc1c(C)cccc1C,109% (inactive),0.963 (inactive),0.801,8930,9270,0.265 (inactive)
NC(=O)N/N=C/c1ccc(Oc2ccc(F)cc2)cc1,94.3% (inactive),0.798 (inactive),2.22,7090,8890,0.135 (inactive)
N[C@@H](C(=O)O)c1ccc(O)c(C(=O)O)c1,100% (inactive),0.932 (inactive),0.807,8680,9320,-0.18 (inactive)
O=C(Nc1ccccc1)N[C@H]1C[C@H](C(=O)O)Nc2cc(Cl)cc(Cl)c21,104% (inactive),0.916 (inactive),0.915,8670,9460,0.995 (inactive)
O=C(O)c1ccc(-c2ccc3cc(C45CC6CC(CC(C6)C4)C5)c(O)cc3c2)cc1,87.5% (inactive),1.14 (inactive),1.52,1990,1740,-0.695 (inactive)
COc1cccc(NC(=O)/C=C/c2ccc(Cl)cc2)c1,93.6% (inactive),0.9 (inactive),1.32,5860,6510,0.75 (inactive)
CC[C@@H](C)[C@H]1O[C@]2(CC[C@@H]1C)C[C@@H]1C[C@@H](C/C=C(\C)[C@@H](O[C@H]3C[C@H](OC)[C@@H](O[C@H]4C[C@H](OC)[C@@H](O)[C@H](C)O4)[C@H](C)O3)[C@@H](C)/C=C/C=C3\CO[C@@H]4[C@H](O)C(C)=CC(C(=O)O1)[C@]34O)O2 (some centres undefined) (tested in a mixture with another compound),124% (inactive),0.987 (inactive),1.53,507,514,-1.04 (inactive)

# Reference: PubChem BioAssay
